This is a sample that favours compounds with a hit; in the whole collection about 3.3% have one here.
NOD2 RIPK2 PPI: blocks binding of human NOD2 to RIPK2; CHO BLA complementation NOD2-RIPK2, CCF4 ratio; inhibition, % at 4.98 µM; 360,000 tested, 0.38% active; AID 624267; in the data active = inhibition above about 21%;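 note: 0% = vehicle only and 100% = reference blocker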
rCAG binder: binds r(CAG) RNA repeats; inhibition, % at 3 µM; 370,000 tested, 1.3% active; r(CAG) RNA repeat, TO-PRO-1 dye displacement fluorescence;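 active = inhibition above the plate cutoff, the mean of all test compounds on that plate plus 3 SD, cut at about 35% in these data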;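 note: 0% = DMSO alone and 100% = 100 µM mitoxantrone as full dye displacement; higher means more dye released from RNA so lower well fluorescence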
PRMT1 inh: blocks human protein arginine methyltransferase 1; Q99873; recombinant PRMT1, activity-based probe fluorescence polarization; inhibition, % at 2.79 µM; 370,000 tested, 1.3% active; AID 652257;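 active = inhibition above about 21% made by adding two undisclosed values, limit read from the data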
ABHD5 PLIN5 PPI: blocks binding of human ABHD5 to perilipin-5. Q00G26+Q8WTS1. Split G. princeps luciferase complementation, luminescence, 4 h. inhibition, % at 4 µM. 360,000 tested, 0.78% active. AID 602281;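 active = inhibition above the mean inhibition across every tested compound plus 3 SD, cut at about 22% in these data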;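 note: 0% = DMSO only wells and the 100% control is not disclosed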
TLR4 MyD88 comp: TLR4-MyD88 interaction inhibition in cells; AID 861; inhibition, % at 8.4 µM; HeLa CL3-4 TLR4/MyD88 BLA complementation, FRET ratio; O00206+Q99836; 200,000 tested, 0.18% active; in the data active = inhibition above about 25%;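 note: 0% = vehicle and 100% = reference inhibitor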
TLR9-MyD88 block: TLR9-MyD88 interaction inhibition; inhibition, % at 4.98 µM; Q9NR96+Q99836; 340,000 tested, 0.21% active; AID 504734; CHO BLA complementation TLR9-MyD88, CCF4 FRET ratio;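 active = inhibition above the mean over all tested compounds plus 3 SD, cut at about 21% in these data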;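 note: 0% = DMSO only wells and 100% = clavulanate BLA inhibitor control wells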
ABHD5 PLIN5 conf: ABHD5-PLIN5 interaction inhibition, confirmed. shares compounds with ABHD5 PLIN5 PPI. AID 651612. inhibition, % at 4 µM. biochemical ABHD5-PLIN5 interaction, luminescence. 2,200 tested, 67% active; in the data active = inhibition above about 23%;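 note: 0% = DMSO vehicle wells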
HNF4 counter: counter-screen for ABHD5-PLIN5 inhibitors: HNF4 split-luciferase | shares compounds with ABHD5 PLIN5 PPI | HNF4 dimerization, luminescence, biochemical | inhibition, % at 4 µM | 2,200 tested, 77% active;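 active = mean inhibition across replicate wells exceeding the computed hit threshold, cut at about 13% in these data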;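 note: light from luciferase halves that rejoin when HNF4 fusion proteins dimerize; 0% = DMSO only wells and the 100% control is not given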
Starred values were filed as active, the others as inactive; nt = not tested or not shown.

SMILES | NOD2 RIPK2 PPI | rCAG binder | PRMT1 inh | ABHD5 PLIN5 PPI | TLR4 MyD88 comp | TLR9-MyD88 block | ABHD5 PLIN5 conf | HNF4 counter
C=C1CCc2c([nH]c3ccc(OCC(C)C)cc23)C1=O | 6 | 5 | 6 | 42* | nt | -6 | 90* | 73*
O=C1CC(c2ccc(Cl)cc2)CC(=O)C1CS(=O)(=O)c1ccccc1 (configuration not stated) | -8 | 12 | 20 | 25* | 0 | 0 | 43* | 83*
COc1ccc(C(=S)N2CCC(C(N)=O)CC2)cc1Br | 2 | -4 | 11 | -8 | 6 | 2 | nt | nt
CCN(CC)CCc1nc(-c2ccccc2)no1 | -1 | 5 | -3 | 56* | nt | 14 | 84* | 43*
CC1CC(C)(C)Nc2ccc(OC(=O)c3ccco3)cc21 (configuration not stated) | 8 | -5 | -4 | 28* | 2 | 1 | 71* | 61*
CC1CCN(S(=O)(=O)c2ccc(NC(=O)Cn3nnc(-c4ccccc4F)n3)cc2)CC1 | 1 | 7 | -1 | 26* | -17 | 11 | 41* | 2
COc1ccc(-n2c(N)c(C(=O)NCc3ccco3)c3nc4ccccc4nc32)cc1 | -1 | 14 | 8 | 33* | -15 | 2 | 31* | 32*
CC(C)(C)NC(=O)C(c1cc2ccccc2o1)n1c(=O)c(-c2ccco2)nc2ccccc21 (configuration not stated) | 3 | 30 | 23* | 79* | nt | nt | 84* | 16*
COc1ccc(C2CC(=O)C(CS(=O)(=O)c3ccccc3)C(=O)C2)cc1 (configuration not stated) | -15 | 4 | 9 | 42* | -2 | nt | 53* | 102*
C=C1C(=O)[C@]23C[C@H]1CCC2[C@@]1(C)C(C[C@@H]3O)[C@](C)(C(=O)O)C[C@H](O)[C@@H]1O (some centres not stated) | -12 | 1 | 14 | 38* | nt | nt | 38* | 83*
CN1CCCCC(NC(=O)c2cccc(C(F)(F)F)c2)C1=O (configuration not stated) | nt | 0 | 2 | nt | nt | nt | nt | nt
CCOc1cc(N)c(Cl)cc1C(=O)NCC1CN(Cc2ccc(F)cc2)CCO1 (configuration not stated) | 2 | 1 | 2 | 71* | nt | 1 | 78* | 33*
O=C1Cc2ccccc2C(=O)N1Cc1cccc(Cl)c1 | -10 | 10 | -4 | 2 | nt | 7 | nt | nt
Clc1ccc(CSc2ccc(-c3ccco3)nn2)cc1 | -2 | 0 | 5 | -1 | -5 | 0 | nt | nt
Cc1ccc(-n2c(O)c(C=NC3CCS(=O)(=O)C3)c3ccccc3c2=O)cc1C (configuration not stated) | -9 | 2 | 0 | -2 | 0 | 3 | nt | nt
CCOC(=O)CNC(=O)C1(NC(=O)CNC(=O)OCc2ccccc2)CCCC1 | 0 | 0 | -3 | -5 | nt | -6 | nt | nt
Cc1nc2c(cc1C#N)C(=O)c1ccccc1-2 | -1 | 0 | 0 | 1 | -9 | 7 | nt | nt
O=C(Cc1ccc(F)cc1)NCCS(=O)(=O)N1CCN(c2cccc(Cl)c2)CC1 | -7 | -4 | -2 | 2 | nt | 12 | nt | nt
CC12C=CC3(O1)C(C(=O)N(c1cccnc1)C3C(=O)NC1CCCCC1)C2C(=O)Nc1ccccc1 (configuration not stated) | -9 | 0 | 0 | -3 | 1 | 6 | nt | nt
COc1cc2c(cc1OC)C(=O)C(Br)CC2 (configuration not stated) | -4 | nt | nt | 82* | nt | 0 | 5 | 16*
CCN(CC)S(=O)(=O)c1ccc(N2CCN(S(=O)(=O)c3ccccc3)CC2)nc1 | -1 | 0 | 2 | 6 | nt | -10 | nt | nt
O=C(NN=Cc1cccc(OCc2ccccc2)c1)c1cc(-c2ccc(Cl)cc2)n[nH]1 | nt | 11 | -3 | nt | nt | nt | nt | nt
O=C(O)CCc1ccc(-c2ccc(Cl)cc2)o1 | 5 | 3 | 19 | 43* | 7 | -15 | -2 | 10
CCN(CC)c1ccc2cc(-c3nnc(-c4ccc(Br)cc4)o3)c(=O)oc2c1 | nt | nt | nt | nt | 11 | nt | nt | nt
COc1ccc(C2C(C#N)=C(N)Oc3cc(C)n(Cc4ccco4)c(=O)c32)cc1 (configuration not stated) | 4 | 2 | 10 | 32* | -4 | -10 | 66* | 68*
SMILES | NOD2 RIPK2 PPI | rCAG binder | PRMT1 inh | ABHD5 PLIN5 PPI | TLR4 MyD88 comp | TLR9-MyD88 block | ABHD5 PLIN5 conf | HNF4 counter
COc1cc(NS(=O)(=O)c2ccc(NC(=S)Nc3ccccc3)cc2)nc(OC)n1 | -2 | 3 | 2 | 1 | nt | -4 | nt | nt
Cc1cc(C=C2C(=O)c3ccccc3C2=O)c(C)n1-c1ccccc1 | -3 | 10 | 11 | -2 | 10 | 0 | nt | nt
CCCCN(C(=O)CC1CCCC1)c1c(N)n(Cc2ccccc2)c(=O)[nH]c1=O | -8 | 0 | 0 | 0 | nt | 3 | nt | nt
O=c1ccc2ccc(OCCOc3cccc(Cl)c3)cc2o1 | -17 | 0 | 0 | 2 | nt | -6 | nt | nt
CCn1c(=O)cc(C(=O)OC)sc1=Nc1ccc(F)c(F)c1 | -6 | -1 | 1 | 27* | -6 | 1 | 59* | 40*
Cn1c(=O)[nH]c(=O)c2c1[nH]c(=S)n2CCCc1ccccc1 | 0 | 2 | 2 | -13 | nt | -2 | nt | nt
O=C1C=CC(=O)N1Cc1ccccc1 | 7 | 3 | -2 | 32* | nt | 15 | 4 | 2
Clc1cccc2c1Sc1ccccc1CC2N1CCNCC1 (configuration not stated) | -3 | 14 | -1 | 31* | -5 | -10 | 21 | 1
COc1cc(/C=C(/C(=O)c2cccs2)c2nc3ccccc3[nH]2)cc(OC)c1O | 0 | 10 | 7 | 60* | 3 | 6 | 88* | 88*
O=C(C[n+]1cccc(CNC(=O)c2ccc(OC(F)F)cc2)c1)Nc1cccc(C(F)(F)F)c1 | -4 | 10 | -1 | 32* | -2 | 4 | 24* | 3
Cc1cc(C)c(NC(=O)COc2ccccc2C(=O)Nc2ccc3c(c2)oc2ccccc23)c(C)c1 | 8 | 2 | 1 | -2 | -16 | -10 | nt | nt
CCOc1cc(CNCCCN2CCOCC2)cc(Br)c1OCc1ccccc1Cl | 7 | -7 | 2 | 30* | 11 | 12 | 10 | 17*
COc1cccc(C(=O)Oc2cc3c4c(c2)C(C)=CC(C)(C)N4C(=O)C3=O)c1 | 12 | -2 | 5 | 33* | -17 | -32 | 43* | 46*
COc1ccc(C(NC(=O)/C=C/c2ccco2)c2ccc(OC)cc2)cc1 | -6 | 15 | 14 | 25* | 7 | 5 | 66* | 46*
COc1ccc(/C=N/n2c(-c3ccc(C)cc3)n[nH]c2=S)cc1OC | -5 | 12 | 5 | -6 | nt | 3 | nt | nt

Bioassay records deposited in PubChem by The Scripps Research Institute Molecular Screening Center.
